Source: PubChem (National Center for Advancing Translational Sciences (NCATS))
FLuc modulator: firefly luciferase modulation, counter-screen for miR-21 project | purified FLuc, Km substrates, luminescence inhibition | Potency, µM (series often up to 57.5 µM), most hits filed as inhibitors | 6.9% of 360,000 active | AID 588342; also: nearly all actives have a fitted effect of over 55% in size
Target sequence (P08659 whole entry, looked up): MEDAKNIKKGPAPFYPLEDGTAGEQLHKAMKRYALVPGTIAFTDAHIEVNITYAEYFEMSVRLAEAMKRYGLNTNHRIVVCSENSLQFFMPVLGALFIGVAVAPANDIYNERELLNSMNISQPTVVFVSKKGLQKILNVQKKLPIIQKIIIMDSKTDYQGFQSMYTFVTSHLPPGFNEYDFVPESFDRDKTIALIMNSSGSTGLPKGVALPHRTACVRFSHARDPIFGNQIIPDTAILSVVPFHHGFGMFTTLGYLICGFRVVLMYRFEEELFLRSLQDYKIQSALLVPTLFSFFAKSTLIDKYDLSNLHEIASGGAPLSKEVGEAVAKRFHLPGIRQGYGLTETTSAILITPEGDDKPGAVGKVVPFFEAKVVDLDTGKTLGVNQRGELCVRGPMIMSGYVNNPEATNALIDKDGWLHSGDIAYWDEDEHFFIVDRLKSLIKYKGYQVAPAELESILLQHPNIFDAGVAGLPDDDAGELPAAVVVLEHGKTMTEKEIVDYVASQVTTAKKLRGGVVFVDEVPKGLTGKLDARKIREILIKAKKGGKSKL
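Purified P. pyralis luciferase, 10 nM final, with Km-level 10 uM D-luciferin and 10 uM ATP in 50 mM Tris acetate pH 7.5, 10 mM Mg acetate, 0.01% Tween-20, 0.05% BSA; 6-point qHTS titration about 60 µM downward; luminescence read.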
NPC1 promoter act: NPC1 promoter activation; Huh7 NPC1 promoter luciferase reporter, 24 h; 2.4% of 320,000 active; AID 485313; Potency, µM (series often up to 9.22 µM), actives largely listed as activators; also: nearly all actives have a fitted effect of over 60% in size
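In 1536-well qHTS, Huh7 cells harboring an NPC1 promoter–luciferase construct received compound for 24 h; activation was quantified by luminescence following luciferase reagent addition.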
SMN2 splice enh: SMN2 splice variant enhancement; Potency, µM (doses to about 46.1 µM), most hits filed as activators; AID 1458; HEK293 SMN2-luciferase splicing reporter, luminescence, 30-36 h; 2.8% of 210,000 active; also: nearly all actives have a fitted effect of over 55% in size
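qHTS luciferase splicing reporter: luminescence rises when SMN2 exon 7 is included in transfected HEK293 cells. Compound exposure lasted 30-36 h at 37C, with 4.5 mM final sodium butyrate as control, followed by a ONE-Glo read.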
Rab9 prom act: activates the Rab9 promoter. 2.8% of 320,000 active. Potency, µM (titrated, usually from 9.22 µM), hits mostly activators. Huh7 Rab9 promoter-luciferase reporter, luminescence, 24 h; also: nearly all actives have a fitted effect of over 60% in size
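Luciferase signal after 10 min detection reagent at ambient indicates Rab9 promoter upregulation; stably transfected Huh7 cells were treated 24 h with compound in DMSO at 37 °C, 5% CO2.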
ELG1 genotox: genotoxicity induction in ELG1-luciferase HEK293T cells; HEK293T ELG1-luciferase reporter, luminescence, 16 h; Potency, µM (highest dose often 46 µM), actives largely listed as activators; 1.3% of 330,000 active; AID 504466; also: nearly all actives have a fitted effect of over 60% in size
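Screening used a luciferase reporter fused to human ELG1 in HEK293T cells. Luminescence was read on a CCD plate imager after 16 hr exposure and 30 min ONE-Glo incubation.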
ELG1 DNA repair: blocks ELG1-dependent DNA repair in HEK293T cells; HEK293T ELG1-luciferase reporter, luminescence, 16 h; DNA damage induced by 5-fluorouridine; 2.3% of 330,000 active; AID 504467; Potency, µM (series often up to 46.1 µM), actives largely listed as inhibitors; also: nearly all actives have a fitted effect of over 55% in size
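Reporter activity after DNA damage by 5-fluorouridine is monitored. Compound-treated cells incubate 16 hr at 37 °C, then ONE-Glo is added for 30 min before luminescence reading.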
A number is an active result; 0 = inactive; ? = inconclusive; - = not tested or not shown; [ ] = another dose, or the depositor's remark. Shown are actives, neighbours in structure and some others; about 9.4% of the full set was active somewhere. Calls follow the shape of the dose curve; as a rule, active = well fitted curve in the direction sought with a large enough effect; inconclusive = small, poorly fitted or top-dose-only effect, or another doubt; inactive = no such curve, though single readings can be large; an effect the other way counts as inactive or inconclusive.

SMILES	FLuc modulator	NPC1 promoter act	SMN2 splice enh	Rab9 prom act	ELG1 genotox	ELG1 DNA repair
CN(C1CCCCC1)S(=O)(=O)c1ccc(F)c(C(=O)Nc2ccc(C(F)(F)F)cc2)c1	0	-	-	-	-	-
CCOc1ccccc1-c1nc(Cn2c(=O)cc(C)c3c(C)nn(-c4ccccc4)c32)c(C)o1	0	-	-	-	-	-
CCOc1ccccc1C(=O)Nc1ccc(-n2nncc2C(C)(C)C)cc1	0	0	0	0	0	?
CCc1cc(=S)n2c([nH]c3ccccc32)c1C#N	24µM	0	-	0	0	?
CCc1ccc(C(=O)COC(=O)[C@@H](NC(N)=O)[C@@H](C)CC)cc1	1.35µM	0	0	?	?	?
COc1ccc(S(=O)(=O)c2cn(C)c3cc(N4CCCC4)c(F)cc3c2=O)cc1	0	-	-	-	-	-
O=[N+]([O-])c1c(NCCO)cc(N2CCN(Cc3ccc4c(c3)OCO4)CC2)c2nonc12	0	0	0	0	0	21µM
O=C(c1cc(-c2ccncc2)nc2ccc(Cl)cc12)N1CCN(Cc2ccc3c(c2)OCO3)CC1	?	0	0	0	0	15µM
CC1CCCCN1S(=O)(=O)c1cc2c3c(c1)CC(=O)N3CCC2 (configuration not stated)	0	-	-	-	-	-
CCOC(=O)CNC(=O)O[C@@H]1C(=O)c2cc(OC)ccc2O[C@H]1c1ccc(OC)c(Br)c1	-	-	0	-	-	-
O=C(COc1ccccc1)Nc1ccc2c(c1)nc1n2CCSC1	21µM	?	0	4µM	?	?
O=C(Nc1ccc(N2CCCCC2)cc1)c1ccc(F)cc1	1.2µM	0.89µM	3.5µM	0.45µM	1.6µM	?
c1cncc(-c2noc(-c3ccc4ccccc4c3)n2)c1	1.2µM	0.316µM	-	0.282µM	2.06µM	?
Cn1c(CCN2CCOCC2)nc2cc(NC(=O)c3cccs3)ccc21	0	0	0	0	0	0
Cc1c(-c2ccccc2)nnn1-c1ccc(F)cc1F	21µM	?	-	?	?	?
CCc1ccccc1NC(=O)CNC(=O)c1ccc(OCc2cn3ccccc3n2)cc1	-	-	-	-	0	?
Cc1ccc(OC/C(O)=C(\C#N)c2nc3ccccc3s2)cc1	?	0	0	0	0	0
Clc1c(-c2ccccc2)nnn1-c1ccccc1	3.4µM	2.2µM	10µM	2.2µM	8.2µM	?
Clc1cc2nc(-c3cccnc3Cl)[nH]c2cc1Cl	3µM	0.89µM	-	?	4.6µM	?
CNC(=O)c1cc2cccc(OC)c2oc1=O	0	0	0	0	0	0
Cc1cccc(NC(=O)Cc2ccc(-c3ccccc3)cc2)n1	?	0	-	0	0	0
COc1ccccc1OCCSc1nc2ccccc2n1CCO	17µM	0	-	0	0	0
Cn1c(=O)n(C)c2cc(NS(=O)(=O)c3ccc(Br)cc3)c(NCc3ccccc3)cc21	?	-	7.08µM	-	-	-
C=CCn1cc(/C=N/Nc2nc3ccccc3[nH]2)c2ccccc21	5.4µM	0	0	0	0	?
COc1cccc(N2CCN(S(=O)(=O)c3ccc(-c4ccno4)cc3OC)CC2)c1	0	-	-	-	-	-
SMILES	FLuc modulator	NPC1 promoter act	SMN2 splice enh	Rab9 prom act	ELG1 genotox	ELG1 DNA repair
Cc1cccc(/C(N)=N/OC(=O)C23CC4CC(CC(C4)C2)C3)c1	4.3µM	0	0	?	?	?
Cc1ccc2c(=O)cc(C(=O)Nc3sc4c(c3C(=O)NCC3CCCO3)CCCC4)oc2c1C (configuration not stated)	0	-	0	-	-	-
COc1ccc(CCNC(=O)c2cc(-c3ccccc3)c(N3CCOCC3)s2)c(OC)c1OC	?	0	-	0	0	?
CC(=O)OC(C(=O)c1ccccc1)c1ccccc1 (configuration not stated)	-	-	0	-	-	-
Cc1ccc(CCNC(=O)Cn2nc(-c3ccc(C)cc3)ccc2=O)cc1	0	-	-	-	-	-
Cc1cc(NC(=O)C2CCN(S(=O)(=O)c3cccc4nsnc34)CC2)ccc1Br	0	-	0	-	-	-
O=C(Nc1ccccc1)Nc1cnccn1	0	0	-	0	0	0
Cc1ccc(-n2ncc3c(NC4CCCCC4)ncnc32)cc1	0.43µM	-	-	-	-	-
C=C(C)CSc1nc(-c2ccccc2)cc(-c2ccc(OC)cc2)c1C#N	0	-	0	-	-	-
O=C(CCNC(=O)c1ccc(Br)cc1)NNC(=O)COc1ccccc1F	-	-	-	-	0	0
O=C(Cn1c(SCC(=O)N2CCc3ccccc32)nc2ccccc21)NC1CCCC1	0	0	?	0	0	?
CC1(C)NC(=O)N(CC(O)CN(c2ccccc2)S(=O)(=O)c2ccccc2[N+](=O)[O-])C1=O (configuration not stated)	0	?	-	0	0	0
CC(=O)n1c(Cl)c(NC(=O)CCl)c2ccccc21	0	0	0	0	0	25.9µM
Cc1ccc(Nc2nc(/N=C/N(C)C)n[nH]2)cc1C	24µM	?	?	?	0	?
Cn1cnc2c(=O)oc3ccc(S(=O)(=O)N4CCN(c5cccc(C(F)(F)F)c5)CC4)cc3c21	0	-	-	-	-	-
